These results are taken from PubChem BioAssay AID434973 (Sanford-Burnham Center for Chemical Genomics, 2010).

Among all 330,000 compounds or so, about 4,900 (1.5%) were called active. The list comes from a sample in which actives are over-represented; it also holds similar structures and randomly drawn compounds. Values without a mark were called inactive.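 Rule for the calls: active = inhibition above about 50% at the single test dose (limit read from the data); inactive = the rest.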

For the assay, the target named is Sentrin-specific protease 7 (Homo sapiens) (UniProt Q9BQF6). Kind of assay: SENP7 protease inhibitors, primary screen, biochemical, luminescence, uHTS (AID 434973).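 Note: plate controls were DMSO with enzyme for no effect and no enzyme buffer wells for full effect.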 The conditions noted are these: recombinant SENP7, Z-RLRGG-aminoluciferin luminescence, 40 min; at 5 µM; stronger effect = higher value.
As a reminder, the inhibition is the drop in the measured response relative to a control, in per cent. With `COc1ccc(C(=O)COC(=O)Cn2cnc3c2c(=O)n(C)c(=O)n3C)c(OC)c1`, the inhibition is -3.24%.

`COc1ccc(C(C)NC(=O)C2CCCC2)cc1` (configuration not stated): the inhibition was 1.04%.

With `Cc1ccc(C(=O)NNC(=O)c2ccc3c(c2)OCCO3)cc1`, the inhibition is 6.51%.

`O=C1NC(Nc2nc3ccccc3s2)(C(F)(F)F)C(=O)N1C1CCCCC1` (configuration not stated): the inhibition was 6.04%.

In the case of `CCc1ccc(NC(=O)C(=O)NNC(=O)c2cccs2)cc1`, the inhibition was 51.4% (active).

As to `CCCCOc1ccc(-c2nnc(-c3ccco3)o2)cc1`, the inhibition was 80.5% (active).

With `Cc1nc2ccccc2c(=O)n1-c1ccc(NS(=O)(=O)c2ccc(F)cc2F)cc1`, the inhibition was -0.987%.

In the case of `Cc1ccc(-n2ncc3c(Nc4cccc(C(=O)O)c4)ncnc32)cc1`, the inhibition is 92.6% (active).

Turning to `CC1CC(c2ccccc2)n2nc(NC(=O)c3cccs3)nc2N1` (configuration not stated), the inhibition was -9.29%.

In the case of `CCc1ccc(-c2cc(C(=O)NCc3ccco3)c3ccccc3n2)s1`, the inhibition is 6.27%.

Regarding `CCCC(=O)Nc1nnc(CC(=O)OCC)s1`, the inhibition is -2.16%.

As for `CCc1noc(C)c1C(=O)Nc1nc(-c2ccccc2)cs1`, the inhibition was 0.582%.

As for `COc1ccc(Nc2nc(-c3ccccc3)cs2)cc1`, the inhibition is 95.8% (active).

Turning to `CCCCn1nc(C(=O)N2CCc3ccccc32)c2ccccc2c1=O`, the inhibition is 2.25%.

`O=C(Cn1c(=S)nc2ccccn21)N1CCc2ccccc2C1`: the inhibition is -0.589%.

Take `O=C(Nc1ccccc1)c1ccc2c(c1)OCO2`: the inhibition was 88.5% (active).

For `O=C(COC(=O)c1ccc(O)cc1)Nc1nccs1`, the inhibition is -6.7%.

As for `CCCCN(CC(=O)NC(C)(C)C)C(=O)C(=O)Nc1ccc2c(c1)OCCO2`, the inhibition was -0.161%.

Consider `CCOC(=O)c1cnc2[nH]c3ccccc3n2c1=O`, for which the inhibition is 83.7% (active).

Consider `Clc1ccc(-c2nc3ccccn3c2CN2CCSCC2)cc1`, for which the inhibition was -5.08%.

For `Fc1ccc2nc(Nc3nc4c(s3)CCCC4)sc2c1`, the inhibition is 9.46%.

For the compound `O=C(c1cnn(-c2ccc(Cl)cc2)c1)c1ccccc1O`, the inhibition was 93.1% (active).

`O=C(Oc1ccccc1)Oc1ccc2c(c1)oc(=O)c1ccccc12`: the inhibition is 11.6%.

In the case of `COc1ccc(N2CCN(C(=O)c3ccc4c(Cl)c5c(nc4c3)CCCC5)CC2)cc1`, the inhibition was -4.91%.

Turning to `CC(Sc1sc(=S)sc1SC(C)C(=O)O)C(=O)O` (configuration not stated), the inhibition is -0.431%.

Take `CCc1noc(C)c1C(=O)Nc1nc2ccc(OC)cc2s1`: the inhibition is 53.6% (active).

Regarding `CC(=O)c1ccc(NC(=O)c2ccc3c(Cl)c4c(nc3c2)CCCC4)cc1`, the inhibition was -3.44%.

For the compound `CCc1nnc(NC(=O)CSCc2cc(=O)n3cc(C)sc3n2)s1`, the inhibition was -0.123%.

Take `O=C(Nc1nc2ccccc2s1)c1ccc2c(c1)OCO2`: the inhibition was 97.1% (active).

For the compound `O=C(Cc1csc(Nc2nc(=S)[nH]c3ccccc23)n1)NCCCN1CCN(c2cccc(Cl)c2)CC1`, the inhibition was 6.52%.

As to `CC(C)(C)n1nc2c(c1NC(=O)c1cc3ccccc3o1)CSC2`, the inhibition was 6.18%.

`OC(CNC1CCCC1)COc1ccc(F)cc1` (configuration not stated): the inhibition was 7.04%.

With `Cc1nc2nc(COc3ccccc3)[nH]n2c(=O)c1Cc1ccccc1`, the inhibition is -6.63%.

Regarding `O=C(CCC(=O)c1cccs1)Nc1nc2ccccc2s1`, the inhibition is 1.54%.

Consider `Cc1ccc(CN2CCN(c3ncccn3)CC2)c(C)c1`, for which the inhibition was -3.53%.

In the case of `Cc1ccccc1C(=O)N1CCN(c2ccc(NC(=O)c3cccs3)cc2)CC1`, the inhibition was -2.29%.

Turning to `O=c1ccc2cc(S(=O)(=O)NCCCc3ccccc3)ccc2[nH]1`, the inhibition was 4.36%.

Take `Cc1ccc(Nc2nnc(SC(C)C(=O)NC3CC3)s2)cc1` (configuration not stated): the inhibition was 7.35%.

As for `O=C(CSc1nncn1-c1cccnc1)N1CCOCC1`, the inhibition was 5.85%.

On to `Cc1ccc(S(=O)(=O)NC[C@H]2O[C@@H](n3cnc4c(N)ncnc43)[C@H](O)[C@@H]2O)s1`, for which the inhibition was 6.73%.

`COc1c(F)c(F)c(-c2csc(N)n2)c(F)c1F`: the inhibition is -8.1%.

Regarding `O=C1c2ccccc2C(=O)N1CCC#Cc1ccc2cc(C3(O)CCCCC3)oc(=O)c2c1`, the inhibition was 2.91%.

Turning to `O=C(Nc1ccncc1)c1cc2ccccc2o1`, the inhibition is 60.6% (active).

In the case of `CCN(CC)C(=O)CSc1ncnc2c1cnn2-c1ccccc1`, the inhibition is 2.6%.

As for `COc1ccc2oc(-c3cccc(NC(=O)CSc4ccc(Cl)cc4)c3)nc2c1`, the inhibition was -4.24%.

Take `CC(=O)Oc1ccc2c(=O)oc(-c3ccc([N+](=O)[O-])cc3)nc2c1`: the inhibition was 97.5% (active).

In the case of `Cc1ccc(NC(=O)c2cc(-c3ccccc3O)n[nH]2)cc1C`, the inhibition was -11.8%.

In the case of `O=C(COc1ccccc1O)NC1CCCC1`, the inhibition was -1.19%.

As for `N#Cc1ccccc1NC(=O)c1ccc2c(c1)OCO2`, the inhibition was 2.46%.

Turning to `CCCCCCc1cc2cc(-c3nnc(-c4ccccc4)o3)c(=O)oc2cc1O`, the inhibition was -10.4%.

Take `COc1ccc(C(=O)Nc2ccc(C3(C#N)CCCC3)cc2)cc1OC`: the inhibition was 95.4% (active).

For `Cc1ccc(S(=O)(=O)NCC(=O)N(CC(=O)NC(C)(C)C)Cc2cccs2)cc1`, the inhibition is 0.604%.

Regarding `Cc1cc(=O)[nH]c(N/N=C/c2ccc3c(c2)OCCO3)n1`, the inhibition was 6.15%.

As to `O=C(CSc1nnnn1-c1ccc(O)cc1)N1N=C(c2ccc3ccccc3c2)CC1c1ccccc1` (configuration not stated), the inhibition was 2.06%.

As for `O=S(=O)(c1cccc(-c2nnc(SC(F)F)n2-c2ccccc2)c1)N1CCCCC1`, the inhibition was 1.56%.

In the case of `O=C(CCNC(=O)C1CCN(S(=O)(=O)c2ccccc2)CC1)NC1CC1`, the inhibition is -2.25%.

For `O=C(c1ccc(F)cc1)n1c(=S)nc2ccccn21`, the inhibition is 96.3% (active).

On to `O=S(=O)(NCc1ccccc1Br)c1ccccc1Br`, for which the inhibition was 2.03%.

Take `Cc1cnc(NC(=O)C2CCCC2)s1`: the inhibition was 0.0964%.

For the compound `CNc1nc(Nc2ccc(C)c(Cl)c2)nc(N)c1[N+](=O)[O-]`, the inhibition was 99.9% (active).

For `Cc1ncc(CC(=O)n2cc(C(=O)c3cc(Cl)ccc3O)cn2)s1`, the inhibition was 0.896%.

Turning to `C/C(=N\Nc1nc2ccccc2[nH]1)c1cccs1`, the inhibition is 65.2% (active).

On to `CC(=O)NC1C(Oc2ccc(C=O)cc2)OC(COC(C)=O)C(OC(C)=O)C1OC(C)=O` (configuration not stated), for which the inhibition was 5.78%.

`CCCn1c(N)c(C(=O)CSc2nnc(-c3cccnc3)n2-c2ccc(C)cc2C)c(=O)[nH]c1=O`: the inhibition was 2.06%.

For the compound `CC(C)C1C2=C(CC(C)(C)CC2=O)ON1c1ccccc1` (configuration not stated), the inhibition was 3.53%.

`CC(C)c1ccc(C(=O)OC2CCOC2=O)cc1` (configuration not stated): the inhibition is 5.83%.

On to `S=C(Nc1ccc2c(c1)OCO2)N1CCCC1`, for which the inhibition was -4.52%.

Consider `CC(=O)c1sc(N/N=C/c2ccc(C(C)C)cc2)nc1C`, for which the inhibition was 0.0938%.

Take `CN1C/C(=C/c2cccs2)C(=O)/C(=C\c2cccs2)C1`: the inhibition is 7.35%.

Turning to `Cc1cccc(C(=O)N[C@H](C(=O)NCc2cccs2)C(C)C)c1`, the inhibition was 2.96%.

For `COC(=O)C(=Nc1ccccc1)/C(C(=O)C(=O)N(C)c1ccccc1)=C(\O)c1ccc(Cl)cc1`, the inhibition was -1.49%.

Turning to `NC(=O)c1ccccc1N=Cc1ccc2ccccc2c1`, the inhibition was 66.6% (active).
